From PubChem BioAssay (NCATS)
“And” between values parts separate entries of the source, which are not always exact repeats. Equal values may be shown once. Inconclusive results are not listed. Unmarked numbers belong to inactive results. The source made the active and inactive calls. Calls follow the shape of the dose curve; as a rule, active = well fitted inhibition curve with a large enough effect; inconclusive = small, poorly fitted or top-dose-only effect; inactive = flat fitted curve, though single readings scatter. Where a SMILES comes first, the peptide text is derived from it. [ ]: non-standard residue; d: D form. pGlu = O=C1CC[C@@H](C(=O)O)N1

Legend:
Assay in all cases: Cytotoxic Profiling of Annotated Libraries Using Quantitative High-Throughput Screening (AID 1296008); also: nearly all actives have a fitted effect of over 60% in size
Settings in all cases: Five cell lines viability, CellTiter-Glo ATP luminescence, 48-72 h; max response: stronger effect = lower value
[1] = tested on: CRL-7250
Outline: (§1)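 Cells exposed to compounds for 48 or 72 hr at 37 degrees Celsius. Viability read as ATP-coupled luminescence with CellTiter-Glo after 10 min at room temperature.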

[2] = tested on: HEK293
Outline: as §1

[3] = tested on: HaCat
Outline: as §1
% is scaled to controls: 0 for no effect and ±100 for the full control effect; potency is read from the fitted curve at half-maximal effect.

SMILES: COc1ccc([C@@H]2Sc3ccccc3NC(=O)[C@@H]2O)cc1
- max response [1]: -22.1%

SMILES: Cc1cc(=O)oc2cc(O[C@@H]3SC[C@@H](O)[C@H](O)[C@H]3O)ccc12
- max response [1]: -1.48%
- max response [2]: -8.77%
- max response [3]: 4.75%

SMILES: CCNC(=O)[C@@H]1CCCN1C(=O)[C@H](CCCN=C(N)N)NC(=O)[C@H](CC(C)C)NC(=O)CNC(=O)[C@H](Cc1ccc(O)cc1)NC(=O)[C@H](CO)NC(=O)[C@H](Cc1c[nH]c2ccccc12)NC(=O)[C@H](Cc1cnc[nH]1)NC(=O)[C@@H]1CCC(=O)N1 ([pGlu]HWSYGLRP-NHEt)
- outcome [1]: inactive
- max response [2]: -8.7%

SMILES: Nc1nc(=O)n([C@@H]2O[C@H](CO)[C@@H](O)[C@@H]2F)cc1I
- max response [1]: -26.4%
- outcome [2]: inactive
- max response [3]: 3.07%

SMILES: Nc1ccc(C(=O)N2CC3CC(CN(Cc4ccccc4)C3)C2)cc1
- max response [1]: -9.41%
- outcome [2]: inactive
- max response [3]: 3.27%

SMILES: COCCOCC(OC)OC
- max response [1]: -5.92%
- max response [2]: -49.7%
- outcome [3]: inactive

SMILES: CN1[C@@H]2CC[C@H]1CC(NC(=O)n1c(=O)[nH]c3ccccc31)C2 (stereo not given in full)
- max response [1]: -3.19%
- max response [2]: -4.57%

SMILES: CCCCCCCCCCCCCCCCCCN(C)C
- max response [1]: -11.6%
- max response [2]: -2.54%

SMILES: CC(=O)N[C@@H](CCC(N)=O)C(=O)O
- max response [1]: -5.46%
- outcome [2]: inactive
- outcome [3]: inactive

SMILES: CC(C)OP(=O)(CP(=O)(OC(C)C)OC(C)C)OC(C)C
- max response [1]: -7.87%
- max response [2]: -0.755%
- outcome [3]: inactive

SMILES: Cc1cccc(N(C)C(=S)Oc2ccc3c(c2)C2CCC3C2)c1 (stereo not given)
- Potency [1]: 29.9 µM (active)

SMILES: CN(C)c1cc2c(Nc3ccc4c(cnn4Cc4ccccc4)c3)ncnc2cn1
- max response [1]: -15%

SMILES: Nc1ccc2c(c1)CN1C(=O)c3ccccc3C1=N2
- Potency [1]: 8.2 µM (active)
- Potency [2]: 5.8 µM (active)

SMILES: CC(C)=CCNc1ncnc2c1ncn2[C@@H]1O[C@H](CO)[C@@H](O)[C@H]1O
- Potency [1]: 1.5 µM (active)

SMILES: O=c1[nH]c(=O)n([C@H]2O[C@H](CO)[C@@H](O)[C@@H]2O)cc1/C=C\Br
- max response [1]: -8.24%
- outcome [2]: inactive
- max response [3]: 4.03%

SMILES: COCCc1ccccn1
- max response [1]: -7.75%
- max response [2]: -0.362%
- outcome [3]: inactive

SMILES: CCNC(=O)NCCCOc1cccc(CN2CCCCC2)c1
- max response [1]: -12.2%
- max response [2]: -59.3%

SMILES: Nc1c(NC/C=C\COc2cc(CN3CCCCC3)ccn2)c(=O)c1=O
- max response [1]: -21.7%
- max response [2]: -20.2%
- max response [3]: -11%

SMILES: C[C@@H](O[C@H]1OCCN(Cc2n[nH]c(=O)[nH]2)[C@H]1c1ccc(F)cc1)c1cc(C(F)(F)F)cc(C(F)(F)F)c1
- max response [1]: 4.27%

SMILES: CCOC(=O)O[C@]1(C(=O)OCCl)CC[C@H]2[C@@H]3CCC4=CC(=O)C=C[C@]4(C)[C@H]3[C@@H](O)C[C@@]21C
- outcome [1]: inactive
- outcome [2]: inactive
- max response [3]: -4.73%

SMILES: CCOc1c(N2CCOCC2)cnn(C)c1=O
- max response [1]: -1.71%
- outcome [2]: inactive
- max response [3]: -2.94%

SMILES: NS(=O)(=O)c1cc2c(cc1Cl)CN(C1CCCCC1)C2=O
- max response [1]: -6.27%
- outcome [2]: inactive

SMILES: CCN(CC)CCN
- max response [1]: 3.12%
- max response [2]: 2.25%

SMILES: O=c1[nH]sc2cc(Cl)ccc12
- max response [1]: -108%
- max response [2]: -119%

SMILES: CCn1ccc(NS(=O)(=O)c2ccc(N)cc2)nc1=O
- max response [1]: 4.48%
- max response [2]: -20.6%
- outcome [3]: inactive

SMILES: Nc1ncnc2c1ncn2Cc1c(F)cccc1Cl
- max response [1]: -8.42%
- outcome [2]: inactive

SMILES: CCN(CC)CCOc1ccc(/C(=C(\Cl)c2ccccc2)c2ccccc2)cc1
- max response [1]: -10.3% and -19.3%

SMILES: CNC(=O)c1cnn(-c2nc(N)c3ncn([C@@H]4O[C@H](CO)[C@@H](O)[C@H]4O)c3n2)c1
- max response [1]: -10.9%
- outcome [2]: inactive

SMILES: CCCCCN(CCCOC)C(=O)C(CCC(=O)O)NC(=O)c1ccc(Cl)c(Cl)c1 (stereo not given)
- max response [1]: -0.363%
- max response [2]: -5.64%

SMILES: CCOC(=O)C(=O)CCCCCCl
- outcome [1]: inactive
- max response [2]: -7.06%
- max response [3]: -12.5%

SMILES: CCCCCOc1ccccc1/C(=C\SC)n1ccnc1
- max response [1]: -4.59%
- Potency [2]: 26.6 µM (active)

SMILES: CCN1CCCC1CN (stereo not given)
- max response [1]: 3.84%
- outcome [2]: inactive

SMILES: CC(C)C[C@@H]1[C@H](c2ccccc2)OC(=O)N1CCCN1CCCCCC1
- max response [1]: -2.82%
- Potency [2]: 23.7 µM (active)
- max response [3]: -13.9%

SMILES: COCCc1ccc(OCC2CO2)cc1 (stereo not given)
- max response [1]: 1.12%
- max response [2]: 1.88%

SMILES: C[C@@H]1C[C@H]2[C@@H]3CCC4=CC(=O)C=C[C@]4(C)[C@@]3(F)[C@@H](O)C[C@]2(C)[C@@]1(O)C(=O)COC(=O)c1ccncc1
- max response [1]: -11%
- max response [2]: -6.52%

SMILES: c1ccc2occc2c1
- max response [1]: -10.5%
- max response [2]: -7.13%

SMILES: CC(C)(C)NCC(O)COc1ccccc1OCC1CCCO1 (stereo not given)
- max response [1]: -2.81%
- max response [2]: -1.05%

SMILES: Cc1ccc(C(=O)C(=O)O)cc1C
- max response [1]: -7.54%
- outcome [2]: inactive

SMILES: CC1c2ccccc2CN1NC(=O)c1ccc(Cl)c(S(N)(=O)=O)c1 (stereo not given)
- max response [1]: -8.72%
- max response [2]: -4.92%
- max response [3]: 0.897%

SMILES: CCS(=O)(=O)c1ccc(OC)c(C(=O)OC)c1
- max response [1]: 0.361%
- outcome [2]: inactive
- max response [3]: 4.82%
